# hgDAF-12 ag – agonists of H. glycines DAF-12 nuclear receptor; HEK293 GAL4-hgDAF12 UAS-luciferase reporter, agonist luminescence; normalized to butyrate control; activation, % at 6.8 µM; hit rate 1.8% among 370,000;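 active means activation above a cutoff set at the mean of all screened compounds plus 3 SD, cut at about 10% in these data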;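 further: 0% = DMSO wells and 100% = sodium butyrate wells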
# DAX1 inh-1 – inhibitors of human orphan nuclear receptor DAX1 (NR0B1); P51843; HEK293 Gal4-DAX1 luciferase reporter, luminescence; inhibition, % at 6.75 µM; hit rate 0.99% among 340,000;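 active means inhibition above the mean over all tested compounds plus 3 SD, cut at about 4.2% in these data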;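 further: 0% = DAX1-transfected cells with DMSO and 100% = empty-vector control cells with DMSO; inhibition shows as a rise in luminescence from relieved DAX1 repression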
# Target sequence (P51843 207-470 limits assumed): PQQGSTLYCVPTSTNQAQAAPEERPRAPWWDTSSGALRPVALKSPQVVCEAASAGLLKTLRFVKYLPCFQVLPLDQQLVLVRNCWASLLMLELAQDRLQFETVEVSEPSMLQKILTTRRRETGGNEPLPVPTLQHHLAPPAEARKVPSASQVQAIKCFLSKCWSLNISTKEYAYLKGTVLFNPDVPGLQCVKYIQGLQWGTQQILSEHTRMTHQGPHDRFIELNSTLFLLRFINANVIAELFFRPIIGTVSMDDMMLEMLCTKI
# hcDAF-12 act – activates DAF-12 receptor from parasite H. contortus | activation, % at 6.8 µM | hit rate 1.4% among 370,000 | AID 652067 | HEK293 hcDAF-12 lit1-tk-luc reporter, luminescence; 0% DMSO, 100% Δ7-dafachronic acid;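 active means activation above the mean of all tested compounds plus 3 SD, cut at about 5.5% in these data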;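 further: 100% = response to 3 µM Δ7-dafachronic acid high control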
# DAX1 inh-2 – DAX1 (NR0B1) inhibition, primary screen; HEK293T StAR-luciferase reporter, SF-1/DAX-1 repression relief; hit rate 1.1% among 370,000; inhibition, % at 6.8 µM; AID 652010;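 active means inhibition above the mean over all tested compounds plus 3 SD, cut at about 3.6% in these data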;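 further: 0% = DAX-1 cells with DMSO and 100% = cells lacking DAX-1 with DMSO; higher inhibition means more luminescence from relief of DAX-1 repression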
# ssDAF12 agonist – activates DAF-12 receptor from parasite S. stercoralis. hit rate 1% among 370,000. AID 652126. HEK293 ssDAF-12/GRIP1 lit1-tk-luc reporter, luminescence; % of 3 µM dafachronic acid response. activation, % at 6.8 µM;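 active means activation above the mean over all tested compounds plus 3 SD, cut at about 0.9% in these data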;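 further: 0% = DMSO-only wells and 100% = 3 µM delta7-dafachronic acid wells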
# LXR ag – activates human LXR-beta, counter-screen for hcDAF-12 agonists; shares compounds with hcDAF-12 act; HEK293 Gal4-LXR tk-luc reporter, luminescence, 24 h; normalized: DMSO 0%, positive control 100%; activation, % at 6.8 µM; 3,400 tested, under 10 active; AID 743027;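 active means mean percent activation of the reporter above a cutoff set as the average over tested compounds plus their standard deviation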
# hcDAF12 ag – confirmation of H. contortus DAF-12 agonists | shares compounds with hcDAF-12 act | HEK293 hcDAF-12 lit1-tk-luc reporter, luminescence; % of Δ7-dafachronic acid response | activation, % at 6.8 µM | hit rate 61% among 3,400 | AID 743032;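 active means mean activation across triplicate tests above the threshold derived from the earlier primary screen, cut at about 5.5% in these data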;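 further: 0% = DMSO only wells and 100% = 3 µM Δ7-dafachronic acid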
# hgDAF12 ag – hgDAF-12 agonism, confirmation assay | shares compounds with hgDAF-12 ag | HEK293 GAL4-hgDAF12 luciferase reporter, agonist mode; percent of butyrate response | activation, % at 6.8 µM | hit rate 80% among 3,300 | AID 743050;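 active means mean activation over triplicate wells above the hit cutoff derived from the earlier primary screen, cut at about 11% in these data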;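 further: 0% = DMSO low control and 100% = 2 mM sodium butyrate high control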
# LXRb DAF12 ctr – counter-screen for DAF-12 agonists: agonists of human LXR-beta; shares compounds with hgDAF-12 ag; HEK293 Gal4-LXR luciferase reporter, 24 h; activation, % at 6.8 µM; 3,300 tested, under 10 active;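 active means mean activation of the triplicate above a set limit carried over from the primary screen, none filed active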
# The depositor's hits bear a star; · = not tested or not shown. A selection: hits, their analogues and other compounds. The true share with any hit is near 4.1%.
SMILES,hgDAF-12 ag,DAX1 inh-1,hcDAF-12 act,DAX1 inh-2,ssDAF12 agonist,LXR ag,hcDAF12 ag,hgDAF12 ag,LXRb DAF12 ctr
O=C1N(CCCl)c2ccc(Br)cc2C12OCCO2,2,-1,-2,-1,-1,·,·,·,·
O=C(NC1CCCC1)c1cc(-c2ccccc2Cl)on1,14*,1,8.0*,1,0,1,3,16*,1
Fc1ccc(Nc2nc(-c3cccnc3)cs2)cc1,17*,8.0*,10*,1,1.1*,1,10*,20*,1
Cn1c(O)c(N=NC(=O)c2ccco2)c2ccccc21,19*,1,12*,4.2*,1.3*,1,14*,22*,1
O=C(CN1C(=O)c2cccc3cccc1c23)NC1CCCCC1,1,0,0,0,-1,·,·,·,·
O=C(CCc1nnc(CCc2c[nH]c3ccccc23)o1)NC1CCC1,16*,3,7.6*,2,1.1*,0,6.2*,12*,0
Cc1ccc(-c2nc(-c3nccc4ccccc34)oc2-c2ccccc2)cc1,17*,4,7.7*,3,1,1,9.5*,16*,1
Nc1ccccc1SCc1cn2ccccc2n1,14*,1,7.4*,4.2*,1.4*,1,5,14*,0
COC(=O)[C@]1(CNS(=O)(=O)c2ccc(F)cc2)CC(=O)N(C)[C@@H]1c1ccccc1,0,·,-2,0,-1,·,·,·,·
CCCCOc1ccc(C(=O)N/C(=C\c2ccc(OC)cc2)C(=O)OCc2ccco2)cc1,-2,0,-2,0,-1,·,·,·,·
Cc1ccc(CNc2ccc3c(c2)nc(C)n3C)cc1,16*,2,16*,3,1.3*,1,6.4*,17*,1
COc1ccc(CNC(=O)Cn2ccc([N+](=O)[O-])n2)cc1OC,0,-1,0,0,-1,·,·,·,·
c1ccc(Nc2scc(-c3ccccc3)[n+]2Cc2ccco2)cc1,14*,5.1*,7.3*,3,0,1,4,16*,1
Oc1ccc2ccccc2c1C=NN1CCN(Cc2ccc(Cl)cc2)CC1,1,·,-1,-1,-1,·,·,·,·
CCOC(=O)CC[C@@]1(C(=O)OCC)C[C@@H](CC(=O)NCc2ccc(C)o2)C(=O)N2CCCC=C21,-1,·,-1,0,-1,·,·,·,·
O=C(NNC(=O)c1cc(-c2ccc(Cl)cc2)nc2ccccc12)c1csc(N2CCOCC2)n1,1,2,0,-1,-1,·,·,·,·
COc1cc(/C=N/NC(=O)c2ccc3c(c2)OCCO3)cc(Cl)c1O,3,0,0,0,-1,·,·,·,·
CCC(C)c1ccc(OCc2ccc(C(=O)O)o2)cc1 (centres undefined),15*,-4,10*,3,1,1,8.7*,22*,1
Clc1ccc2nc3c4ccccc4cnn3c2c1,19*,3,18*,3,1.1*,2,17*,22*,1
CCNC(=O)Nc1ccc2c(c1)C(=O)N(C)[C@H]1CC[C@H](CC(=O)N[C@H](C)c3ccccc3)O[C@@H]1CO2,1,·,1,0,-1,·,·,·,·
CCOC(=O)c1cc2c(nc1N)CCCC2,0,1,-1,0,-2,·,·,·,·
COc1ccc(NC(=O)COC(=O)Cc2cccs2)cc1Cl,0,-1,-1,-1,-1,·,·,·,·
CC(=O)c1ccc(NC(=S)NCCc2ccc(S(N)(=O)=O)cc2)cc1,4,1,2,0,-2,·,·,·,·
COC(=O)[C@]12C[C@H](CC(=O)N3CCCC3)C(=O)N(CCC3=CCCCC3)C1=C[C@H](C(C)C)O[C@@H]2C1CC1,1,·,-5,0,-1,·,·,·,·
Cc1noc(C)c1COc1ccc(C(=O)Nc2cccnc2)cc1,0,-1,-2,-1,-2,·,·,·,·
SMILES,hgDAF-12 ag,DAX1 inh-1,hcDAF-12 act,DAX1 inh-2,ssDAF12 agonist,LXR ag,hcDAF12 ag,hgDAF12 ag,LXRb DAF12 ctr
COc1cccc(O[C@H]2C=C[C@@H](c3ccccc3)O[C@@H]2CO)c1,0,·,0,-1,-2,·,·,·,·
Cc1ccc(N2Cc3ccccc3C2=O)cc1,16*,5.4*,12*,2,1.5*,2,8.8*,17*,1
COc1ccc(CN=Cc2c(O)[nH]c3ccccc23)cc1,8,1,2,0,-1,·,·,·,·
O=C(CNC(=O)Cc1ccccc1)N=Nc1c(O)[nH]c2ccccc12,2,0,1,0,0,·,·,·,·
CN(C)S(=O)(=O)Oc1ccc(C(=O)Nc2ccc([N+](=O)[O-])cc2)cc1,-5,-4,-3,-2,-2,·,·,·,·
Clc1ccccc1-c1nnc(-c2cccs2)o1,20*,9.4*,11*,2,1.0*,1,8.1*,24*,1
Nc1c(-c2cccs2)cnc2c(-c3ccc(F)cc3)cnn12,16*,2,9.0*,3,1.0*,2,6.6*,25*,1
O=C(Nc1ccc2ccccc2c1)c1ccc(Cl)cc1,16*,4,6.8*,3.8*,1.7*,2,9.4*,22*,1
COc1ccccc1C(=O)NNC(=O)c1ccccc1F,16*,1,11*,3,1.5*,1,11*,15*,1
CC1CCN(C(=O)CS(=O)(=O)Cc2ccccc2)CC1,1,2,2,0,0,·,·,·,·
Cc1nc(N)sc1-c1csc(Nc2cccc(O)c2)n1,1,0,1,0,0,·,·,·,·
CCCCNC(=O)c1ccc2nc(CC)c(N(CCC(C)C)CCN(C)C)n2c1,-1,·,-2,0,-1,·,·,·,·
CCOC(=O)N1CCN(C(=O)c2cc(COc3ccc(OC)cc3Cl)on2)CC1,2,2,0,-1,-1,·,·,·,·
Cc1cc(SCC(=O)c2ccc(Cl)cc2)nc(=O)[nH]1,15*,1,6.8*,3,1.3*,2,5.8*,15*,1
NS(=O)(=O)c1ccc(N/C=C\C(=O)c2ccc(F)cc2)cc1,16*,1,6.7*,4.2*,0,1,5,13*,1
COC(=O)CN1C(=O)CSc2ccc(S(=O)(=O)N3CCC(C)CC3)cc21,2,·,0,-1,0,·,·,·,·
Cc1ccc(COc2ccc(C)nc2[N+](=O)[O-])cc1,14*,·,9.6*,2,0,1,7.3*,14*,1
O=C(O)C(=O)/C(=C\c1ccccc1)c1ccc2ccccc2n1,17*,3,19*,4.5*,3.3*,1,16*,22*,1
